Among the data in PubChem BioAssay (EPA / NIEHS) are outcome and AC50 values, retold here.

In assay [1] the target is Myc proto-oncogene protein (Homo sapiens) (UniProt P01106). Nature of the assay: ATG_Myc_CIS: Attagene CIS-FACTORIAL HepG2 Assay for human Myelocytomatosis (Myc) Proto-Oncogene Transcription Factor (AID 2282990). Conditions: HepG2, Attagene cis-reporter transcription factor activity; actives raise or lower the signal. The procedure, abridged: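 HepG2 cells transiently transfected with multiple cis-promoter-driven reporter transcription units, so endogenous TF activity is read. After 24 h compound exposure, reporter mRNA was quantified by RT-PCR, 6-FAM labelling, HpaI digestion and capillary electrophoresis; bidirectional fit versus DMSO.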
Sequence of Myc proto-oncogene protein (Homo sapiens) (P01106 whole entry, looked up): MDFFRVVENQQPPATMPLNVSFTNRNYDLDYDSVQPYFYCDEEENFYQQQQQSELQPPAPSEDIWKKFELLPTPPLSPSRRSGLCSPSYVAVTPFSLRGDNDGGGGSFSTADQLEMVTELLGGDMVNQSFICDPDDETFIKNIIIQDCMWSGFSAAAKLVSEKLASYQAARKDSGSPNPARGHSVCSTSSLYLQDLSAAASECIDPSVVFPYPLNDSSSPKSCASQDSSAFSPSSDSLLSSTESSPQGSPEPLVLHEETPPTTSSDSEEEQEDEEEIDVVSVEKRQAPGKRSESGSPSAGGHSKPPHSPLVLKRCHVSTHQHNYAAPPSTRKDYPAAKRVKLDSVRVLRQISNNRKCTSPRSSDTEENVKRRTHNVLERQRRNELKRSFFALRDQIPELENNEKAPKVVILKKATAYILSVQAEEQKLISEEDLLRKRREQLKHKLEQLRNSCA

Assay [2] in a line: ATG_NF_kB_CIS: Attagene CIS-FACTORIAL HepG2 Assay for human Nuclear Factor Kappa B (NF-kB) (AID 2282991). Conditions: HepG2 Attagene cis-factorial NF-kB reporter mRNA; actives raise or lower the signal. In outline:
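Transient MRTU transfection of human HepG2 liver cells → 24 h chemical exposure → total RNA, oligo(dT) RT → PCR, 6-FAM primer extension, HpaI digest 2 h 37 C → CE fragment analysis. Bidirectional fitting, DMSO negative control.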

Assay [3] can be described thus: ATG_NRF2_ARE_CIS: Attagene CIS-FACTORIAL HepG2 Assay for human Nuclear Factor Erythroid 2 Related Factor 2 (NFR2) response to Antioxidant Response Elements (ARE) (AID 2282992).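 As to AC50: reporter mRNA level measured by RT-PCR and capillary electrophoresis fluorescence.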 To be noted: HepG2 Attagene ARE/NRF2 reporter, transcription factor activity; actives raise or lower the signal. The procedure, abridged: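 HepG2 cells transiently transfected with multiplexed cis-element reporter constructs, 24 h after chemical dosing; reporter mRNA quantified by RT-PCR, fluorescent primer extension, HpaI digestion and capillary electrophoresis. Bidirectional fit relative to DMSO.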

Assay [4] in a line: ATG_Oct_MLP_CIS: Attagene CIS-FACTORIAL HepG2 Assay for human Octamer-Binding Transcription Factor (Oct) (AID 2282993). To be noted: HepG2 Attagene cis-factorial Oct reporter, mRNA; actives raise or lower the signal. The procedure, abridged: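 Readout is reporter transcript level from RT-PCR with fluorescent primer extension and capillary electrophoresis, fitted in both directions against DMSO. Transfected HepG2 reporter units report endogenous factor activity after 24 h dosing.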

Assay [5] addresses Cellular tumor antigen p53 (Homo sapiens) (UniProt P04637). Nature of the assay: ATG_p53_CIS: Attagene CIS-FACTORIAL HepG2 Assay for human p53 Transcription Factor (AID 2282994). To be noted: HepG2 p53 cis-element reporter, Attagene mRNA; actives raise or lower the signal. In outline: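 HepG2 cells transiently transfected with cis-regulated multiple reporter transcription units, dosed 24 h. Reporter mRNA measured by RT-PCR, 6-FAM primer extension, HpaI digestion and capillary electrophoresis; bidirectional fit relative to DMSO.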

A short description of assay [6]: BSK_3C_TissueFactor: BioMAP Diversity Plus: 3C Assay for Tissue Factor Biomarker Activity (AID 2282997). Conditions: BioMAP 3C HUVEC, tissue factor biomarker readout; actives raise or lower the signal. The procedure, abridged: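 Human vascular primary cells (umbilical vein endothelium) received test chemical; Tissue Factor was determined by ELISA at 24 h, and both gain and loss of signal versus DMSO were fitted.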

Assay [7] can be described thus: BSK_3C_VCAM1: BioMAP Diversity Plus: 3C Assay for Vascular cell adhesion molecule 1 (VCAM1) Biomarker Activity (AID 2282999). Conditions: BioMAP 3C HUVEC, VCAM1 ELISA, cytokine-stimulated; actives raise or lower the signal. The procedure, abridged:
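Human umbilical vein endothelial cells were dosed with compound for 24 h, after which cell-surface VCAM-1 was quantified by ELISA. Bidirectional curve fitting used DMSO as negative control and activity baseline.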

A short description of assay [8]: BSK_4H_Eotaxin3: BioMAP Diversity Plus: 4H Assay for Eotaxin 3 Biomarker Activity (AID 2283000).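 As to outcome: CCL26 protein level quantified by ELISA in parallel with SRB cytotoxicity check.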 Conditions: primary human endothelial cells (HUVEC); actives raise or lower the signal. The procedure, abridged:
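Readout is Eotaxin-3 (CCL26) level by ELISA in primary human umbilical vein endothelial cells harvested 24 h after chemical exposure; activity fitted in both directions against DMSO control.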

Read-out in assay [9]: Intercellular Adhesion Molecule 1 (ICAM1), ICAM1 (gene 3383)
Nature of the assay: BSK_3C_ICAM1: BioMAP Diversity Plus: 3C Assay for Intercellular Adhesion Molecule 1 (ICAM1) Biomarker Activity (AID 2283003). To be noted: primary human endothelial cells (HUVEC); actives raise or lower the signal. In outline:
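Human vascular endothelial primary cells, 3C conditions, 24 h treatment. ICAM-1 by ELISA.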

Assay [10] addresses human Retinoic Acid Receptor beta (RARb), RARB (gene 5915) (UniProt P10826). Nature of the assay: ATG_RARb_TRANS: Attagene TRANS-FACTORIAL HepG2 Assay for human Retinoic Acid Receptor beta (AID 2283004; active = hit-call score of the fitted dose curve at least 0.9, where 1 is the maximum). The procedure, abridged:
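Readout is reporter mRNA induction: RNA reverse-transcribed, PCR-amplified, FAM-labelled, HpaI-cut and resolved by capillary electrophoresis. Transiently transfected HepG2 cells carrying exogenous NR–Gal4 chimeras were dosed for 24 h; activity fitted upward relative to DMSO.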

Assay [11] addresses Retinoic acid receptor alpha (Homo sapiens) (UniProt P10276). Nature of the assay: ATG_RARa_TRANS: Attagene TRANS-FACTORIAL HepG2 Assay for human Retinoic Acid Receptor alpha (RARa) (AID 2283005; active = hit-call score of the fitted dose curve at least 0.9, where 1 is the maximum). In outline: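 HepG2 cells transiently transfected with multiple reporter units expressing chimeric RARα-GAL4 fusion, with GAL4-UAS-driven reporters. After 24 h compound exposure, reporter mRNA induction quantified by RT-PCR and capillary electrophoresis with fluorescent labeling; gain-of-signal fitted relative to DMSO control.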

Assay [12] in a line: BSK_3C_Proliferation: Cell Proliferation Assessment in the BioMAP Diversity Plus: 3C Assay (AID 2283006).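 As to AC50: potency may reflect either rise or fall in cell number versus DMSO.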 To be noted: primary human endothelial cells (HUVEC). In outline:
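Proliferation of human vascular endothelial primary cells after 48 h dosing, quantified as SRB-stained protein at 560 nm relative to DMSO.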

For assay [13], the target named is Peroxisome proliferator-activated receptor gamma (Homo sapiens) (UniProt P37231). Nature of the assay: ATG_PPARg_TRANS: Attagene TRANS-FACTORIAL HepG2 Assay for human Peroxisome Proliferator-activated Receptor-gamma (PPARg) (AID 2283007; active = hit-call score of the fitted dose curve at least 0.9, where 1 is the maximum). The procedure, abridged: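 Transient transfection of HepG2 with GAL4-UAS-driven reporter units; chemical dosing 24 h; total RNA → oligo(dT) RT → PCR with reporter primers → 6-FAM primer extension → HpaI digest 2 h 37 C → capillary electrophoresis. Positive direction vs DMSO.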
Sequence of Peroxisome proliferator-activated receptor gamma (Homo sapiens) (P37231 whole entry, looked up, the tested form may be a part): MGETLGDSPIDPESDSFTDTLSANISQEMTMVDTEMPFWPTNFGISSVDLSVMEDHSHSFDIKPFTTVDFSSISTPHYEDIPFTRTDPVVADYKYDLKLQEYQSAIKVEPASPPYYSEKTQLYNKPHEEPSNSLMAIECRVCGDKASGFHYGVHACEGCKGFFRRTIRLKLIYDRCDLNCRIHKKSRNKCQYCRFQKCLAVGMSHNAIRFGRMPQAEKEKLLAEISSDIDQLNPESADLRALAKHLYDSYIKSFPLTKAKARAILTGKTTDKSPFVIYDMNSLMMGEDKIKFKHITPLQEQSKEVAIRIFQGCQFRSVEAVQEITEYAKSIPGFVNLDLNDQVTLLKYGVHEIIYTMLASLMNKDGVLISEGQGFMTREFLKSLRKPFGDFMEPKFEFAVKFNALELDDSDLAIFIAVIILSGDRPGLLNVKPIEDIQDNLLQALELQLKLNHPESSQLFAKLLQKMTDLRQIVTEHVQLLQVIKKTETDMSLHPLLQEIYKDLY

In assay [14] the target is human Retinoic Acid Receptor gamma (RARg), RARG (gene 5916) (UniProt P13631). Nature of the assay: ATG_RARg_TRANS: Attagene TRANS-FACTORIAL HepG2 Assay for human Retinoic Acid Receptor gamma (RARg) (AID 2283009; active = hit-call score of the fitted dose curve at least 0.9, where 1 is the maximum). The procedure, abridged:
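HepG2, RARg-GAL4 TRANS system, 24 h exposure; reporter mRNA by RT-PCR + CE fluorescence; increase over DMSO.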

The target of assay [15] is human RAR-related Orphan Receptor beta (RORb), RORB (gene 6096) (UniProt Q92753). Nature of the assay: ATG_RORb_TRANS: Attagene TRANS-FACTORIAL HepG2 Assay for human RAR-related Orphan Receptor beta (RORb) (AID 2283010; active = hit-call score of the fitted dose curve at least 0.9, where 1 is the maximum). In outline:
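In this TRANS-format test, human HepG2 cells express chimeric NR-Gal4 fusion proteins driving GAL4-UAS reporters. After 24 h dosing, reporter transcripts are measured by fluorescent RT-PCR/capillary electrophoresis, with DMSO as negative control.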

The target of assay [16] is human RAR-related Orphan Receptor gamma (RORg), RORC (gene 6097) (UniProt P51449). Nature of the assay: ATG_RORg_TRANS: Attagene TRANS-FACTORIAL HepG2 Assay for human RAR-related Orphan Receptor gamma (RORg) (AID 2283011; active = hit-call score of the fitted dose curve at least 0.9, where 1 is the maximum). The procedure, abridged: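 Transient MRTU transfection of HepG2 (TRANS format, exogenous NR-Gal4 chimera). 24 h dosing. Total RNA → oligo(dT) RT → PCR → 6-FAM labelling → HpaI cut → CE. Gain vs DMSO.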
Sequence of human RAR-related Orphan Receptor gamma (RORg), RORC (gene 6097) (P51449 whole entry, looked up, the tested form may be a part): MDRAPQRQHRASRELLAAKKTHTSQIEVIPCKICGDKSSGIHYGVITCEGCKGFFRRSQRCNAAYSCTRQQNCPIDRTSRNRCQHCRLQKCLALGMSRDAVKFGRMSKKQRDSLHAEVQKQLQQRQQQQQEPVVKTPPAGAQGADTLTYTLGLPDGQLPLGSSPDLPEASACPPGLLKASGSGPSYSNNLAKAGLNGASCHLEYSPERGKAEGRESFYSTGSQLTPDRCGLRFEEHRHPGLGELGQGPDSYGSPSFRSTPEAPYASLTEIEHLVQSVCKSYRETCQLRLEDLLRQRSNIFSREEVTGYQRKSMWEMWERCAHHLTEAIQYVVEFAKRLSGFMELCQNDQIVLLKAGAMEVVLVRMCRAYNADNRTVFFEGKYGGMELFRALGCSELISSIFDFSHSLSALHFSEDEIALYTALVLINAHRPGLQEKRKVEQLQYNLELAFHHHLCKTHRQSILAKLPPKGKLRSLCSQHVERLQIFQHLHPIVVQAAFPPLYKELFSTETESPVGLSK

Assay [17] addresses human Peroxisome Proliferator-activated Receptor delta (PPARd), PPARD (gene 5467) (UniProt Q03181). Nature of the assay: ATG_PPARd_TRANS: Attagene TRANS-FACTORIAL HepG2 Assay for human Peroxisome Proliferator-activated Receptor delta (PPARd) (AID 2283002; active = hit-call score of the fitted dose curve at least 0.9, where 1 is the maximum). The procedure, abridged: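 HepG2 cells transiently transfected with multiplexed GAL4-UAS reporter units and exogenous chimeric NR-Gal4 proteins; 24 h compound exposure. Reporter mRNA measured by RT-PCR, 6-FAM labelling, HpaI digestion and capillary electrophoresis; gain of signal versus DMSO.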

The target in assay [18] is Nuclear receptor subfamily 1 group I member 2 (Homo sapiens) (UniProt O75469). Nature of the assay: ATG_PXR_TRANS: Attagene TRANS-FACTORIAL HepG2 Assay for human Pregnane X Receptor (PXR) (AID 2283008; active = hit-call score of the fitted dose curve at least 0.9, where 1 is the maximum). The procedure, abridged:
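HepG2 cells transiently transfected with GAL4-UAS reporter units and PXR-Gal4 chimera, exposed 24 h. Reporter mRNA quantified by RT-PCR, fluorescent labelling, HpaI digestion and capillary electrophoresis; gain of signal vs DMSO.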

The nature of assay [19]: BSK_3C_uPAR: BioMAP Diversity Plus: 3C Assay for Urokinase-type plasminogen activator receptor (uPAR) Biomarker Activity (AID 2282998). Conditions: BioMAP 3C HUVEC, uPAR biomarker ELISA; actives raise or lower the signal. In outline:
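Cell-surface uPAR on HUVEC (3C system) read by ELISA at 24 h post-treatment, with DMSO as baseline and fitting in both directions. Parallel cultures stained with SRB to flag overt cytotoxicity.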

Assay [20] has as its target human Peroxisome Proliferator-activated Receptor alpha (PPARa), PPARA (gene 5465) (UniProt Q07869). Nature of the assay: ATG_PPARa_TRANS: Attagene TRANS-FACTORIAL HepG2 Assay for human Peroxisome Proliferator-activated Receptor alpha (PPARa) (AID 2283001; active = hit-call score of the fitted dose curve at least 0.9, where 1 is the maximum). In outline:
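HepG2 cells transiently transfected with multiplexed GAL4-UAS reporter units and chimeric NR-Gal4 constructs were dosed for 24 h. Reporter mRNA was measured by RT-PCR with fluorescent labelling and capillary electrophoresis; gain of signal fitted against DMSO.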

The structures appear in SMILES notation. Several values for one entry are separate records, joined by “and”; a condition that tells them apart may be missing. Equal entries are not always repeated. Inconclusive results are not listed. Some compounds were tested as several samples or in several runs, with calls that do not always agree. Activity calls are given as the source filed them. The calls were made as follows, unless noted: active = hit-call score of the fitted dose curve at least 0.9, where 1 is the maximum; inactive = score below 0.9.

Sequence of human Peroxisome Proliferator-activated Receptor alpha (PPARa), PPARA (gene 5465) (Q07869 whole entry, looked up, the tested form may be a part): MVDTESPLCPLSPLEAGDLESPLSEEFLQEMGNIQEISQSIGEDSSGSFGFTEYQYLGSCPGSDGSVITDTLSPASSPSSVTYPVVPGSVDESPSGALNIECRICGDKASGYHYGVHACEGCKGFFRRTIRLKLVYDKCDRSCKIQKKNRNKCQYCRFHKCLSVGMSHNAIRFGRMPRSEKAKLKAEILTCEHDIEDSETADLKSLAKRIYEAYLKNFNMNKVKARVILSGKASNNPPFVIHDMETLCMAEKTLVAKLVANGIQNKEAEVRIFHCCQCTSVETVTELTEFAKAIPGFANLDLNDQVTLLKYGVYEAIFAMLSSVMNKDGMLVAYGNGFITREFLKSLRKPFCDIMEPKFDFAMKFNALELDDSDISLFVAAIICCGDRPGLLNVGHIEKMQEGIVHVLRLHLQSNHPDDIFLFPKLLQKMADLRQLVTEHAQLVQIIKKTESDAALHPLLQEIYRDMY
Sequence of human Retinoic Acid Receptor beta (RARb), RARB (gene 5915) (P10826 whole entry, looked up, the tested form may be a part): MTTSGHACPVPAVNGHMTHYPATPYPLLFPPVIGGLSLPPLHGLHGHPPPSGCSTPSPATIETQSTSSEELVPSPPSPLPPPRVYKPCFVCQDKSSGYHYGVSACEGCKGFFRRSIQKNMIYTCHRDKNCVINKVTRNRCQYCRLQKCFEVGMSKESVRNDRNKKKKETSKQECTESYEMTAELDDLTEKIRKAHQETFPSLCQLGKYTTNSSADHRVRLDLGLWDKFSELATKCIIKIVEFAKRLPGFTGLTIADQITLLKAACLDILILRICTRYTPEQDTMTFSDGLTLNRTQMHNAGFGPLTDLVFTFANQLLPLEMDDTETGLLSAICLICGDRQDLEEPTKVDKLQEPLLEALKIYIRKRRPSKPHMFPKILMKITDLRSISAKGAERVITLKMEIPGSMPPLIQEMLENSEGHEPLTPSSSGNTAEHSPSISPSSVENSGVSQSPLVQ
Sequence of Nuclear receptor subfamily 1 group I member 2 (Homo sapiens) (O75469 whole entry, looked up, the tested form may be a part): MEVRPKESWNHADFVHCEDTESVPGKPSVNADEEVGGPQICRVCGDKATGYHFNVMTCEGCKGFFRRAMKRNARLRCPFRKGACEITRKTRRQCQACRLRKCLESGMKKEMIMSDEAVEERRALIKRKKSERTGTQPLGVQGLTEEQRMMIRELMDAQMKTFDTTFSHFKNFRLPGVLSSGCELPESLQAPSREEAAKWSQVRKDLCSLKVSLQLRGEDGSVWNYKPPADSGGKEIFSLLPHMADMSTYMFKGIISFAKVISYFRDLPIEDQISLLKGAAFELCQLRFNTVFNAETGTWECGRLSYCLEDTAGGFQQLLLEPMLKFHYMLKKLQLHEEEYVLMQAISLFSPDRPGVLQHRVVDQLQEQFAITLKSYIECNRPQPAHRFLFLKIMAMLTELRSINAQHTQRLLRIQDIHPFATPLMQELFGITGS
Sequence of Cellular tumor antigen p53 (Homo sapiens) (P04637 whole entry, looked up): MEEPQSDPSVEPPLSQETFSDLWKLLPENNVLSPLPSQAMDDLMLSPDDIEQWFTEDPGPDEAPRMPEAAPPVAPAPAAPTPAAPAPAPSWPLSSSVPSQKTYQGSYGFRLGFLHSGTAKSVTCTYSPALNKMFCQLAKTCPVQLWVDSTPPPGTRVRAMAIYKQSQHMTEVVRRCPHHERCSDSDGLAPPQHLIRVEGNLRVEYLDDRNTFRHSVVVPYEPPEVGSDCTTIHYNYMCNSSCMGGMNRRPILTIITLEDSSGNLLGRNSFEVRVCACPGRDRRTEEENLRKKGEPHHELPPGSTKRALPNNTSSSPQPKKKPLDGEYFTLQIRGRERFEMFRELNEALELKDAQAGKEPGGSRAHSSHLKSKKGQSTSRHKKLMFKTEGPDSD
Sequence of human Retinoic Acid Receptor gamma (RARg), RARG (gene 5916) (P13631 whole entry, looked up, the tested form may be a part): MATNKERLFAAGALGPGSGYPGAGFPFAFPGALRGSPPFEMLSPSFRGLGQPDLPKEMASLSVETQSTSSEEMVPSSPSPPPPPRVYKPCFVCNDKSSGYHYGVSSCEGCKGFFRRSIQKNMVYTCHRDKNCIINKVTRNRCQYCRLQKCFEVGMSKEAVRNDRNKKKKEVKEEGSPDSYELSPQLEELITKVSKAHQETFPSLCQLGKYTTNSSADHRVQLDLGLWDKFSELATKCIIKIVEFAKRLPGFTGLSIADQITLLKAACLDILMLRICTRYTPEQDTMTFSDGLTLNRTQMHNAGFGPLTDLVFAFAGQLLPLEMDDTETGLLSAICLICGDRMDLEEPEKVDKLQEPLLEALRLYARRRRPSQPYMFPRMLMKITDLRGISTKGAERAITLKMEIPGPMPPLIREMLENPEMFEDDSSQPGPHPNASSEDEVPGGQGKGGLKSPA
Sequence of Retinoic acid receptor alpha (Homo sapiens) (P10276 whole entry, looked up, the tested form may be a part): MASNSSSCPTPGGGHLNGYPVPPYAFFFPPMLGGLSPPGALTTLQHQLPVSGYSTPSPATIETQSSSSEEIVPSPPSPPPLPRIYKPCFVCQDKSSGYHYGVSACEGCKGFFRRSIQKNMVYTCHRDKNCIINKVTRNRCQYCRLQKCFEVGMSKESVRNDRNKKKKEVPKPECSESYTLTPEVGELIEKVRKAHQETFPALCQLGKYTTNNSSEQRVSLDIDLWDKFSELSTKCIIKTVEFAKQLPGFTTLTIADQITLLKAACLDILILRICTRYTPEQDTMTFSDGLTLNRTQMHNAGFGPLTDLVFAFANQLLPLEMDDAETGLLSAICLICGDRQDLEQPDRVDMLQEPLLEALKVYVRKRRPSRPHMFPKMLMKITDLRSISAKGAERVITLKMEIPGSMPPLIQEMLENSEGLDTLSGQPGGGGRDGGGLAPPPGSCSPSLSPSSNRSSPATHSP
Sequence of human RAR-related Orphan Receptor beta (RORb), RORB (gene 6096) (Q92753 whole entry, looked up, the tested form may be a part): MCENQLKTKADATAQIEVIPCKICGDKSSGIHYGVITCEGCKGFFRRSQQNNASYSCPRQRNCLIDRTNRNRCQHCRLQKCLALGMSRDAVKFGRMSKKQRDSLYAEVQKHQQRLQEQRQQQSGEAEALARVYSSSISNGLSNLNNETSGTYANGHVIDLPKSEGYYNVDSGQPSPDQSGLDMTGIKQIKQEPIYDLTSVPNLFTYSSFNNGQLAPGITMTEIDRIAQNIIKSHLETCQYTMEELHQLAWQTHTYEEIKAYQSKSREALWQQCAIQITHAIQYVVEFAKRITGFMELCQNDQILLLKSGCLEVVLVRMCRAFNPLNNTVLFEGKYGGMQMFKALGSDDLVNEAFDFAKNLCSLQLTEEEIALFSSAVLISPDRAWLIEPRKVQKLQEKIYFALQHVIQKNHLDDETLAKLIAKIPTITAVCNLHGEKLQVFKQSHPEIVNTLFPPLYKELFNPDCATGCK

On to `CCC(O)=C1C(=O)CC(C(=O)O)CC1=O` (stereo not drawn), for which the call in assay [1], in [2], in assay [4], in assay [5], in assay [6] and in assay [7] was inactive. Besides, the outcome in assay [8], in [9], in [10], in assay [11], in [12] and in assay [14] was inactive. For the same compound, the compound was classed as inactive in assay [15] and in assay [16]. Also, the values for the AC50 in assay [3] and in [13] were 35.6 µM (active) and 22.3 µM (active), respectively.
With `CCCN(CCC)c1c([N+](=O)[O-])cc(C(F)(F)F)c(N)c1[N+](=O)[O-]`, the result in assay [1], in assay [5], in assay [17], in assay [10], in assay [11] and in assay [13] was inactive. Further, the compound was called inactive in [14] and in assay [16]. Besides, the AC50 is 50 µM (active) in [2]; 5.51 µM (active) in assay [3]; 4.57 µM (active) in [4]; 30.8 µM (active) in assay [7]; 30.3 µM (active) in assay [8]; 36.8 µM (active) in assay [9]. Further, the AC50 in [12] is 13.2 µM (active); in assay [18] it was 3.98 µM (active).
As to `CCCOC(=O)c1ccc(C(=O)OCCC)nc1`, the result in [1], in assay [2], in assay [3], in [4], in assay [5] and in assay [6] was inactive. Besides, the outcome in assay [19], in assay [7], in assay [8], in assay [20], in [17] and in [9] was inactive. Also, the result in assay [10], in assay [11], in assay [12], in assay [13], in [18] and in assay [14] was inactive. Besides, the result in assay [15] was inactive.
As to `c1ccc(Nc2ccccc2)cc1`, the result in [1], in assay [2], in [4], in assay [5], in [6] and in assay [19] was inactive. Moreover, the result in assay [7], in assay [8], in assay [20], in assay [17], in assay [9] and in assay [10] was inactive. For the same compound, the call in [11], in [12] and in assay [18] was inactive. Moreover, the AC50 in [3] is 123 µM (active) and 30.4 µM (active); in assay [4], 50 µM (active); in assay [13], 50 µM (active).
As to `COC(=O)c1c(Cl)nn(C)c1S(=O)(=O)NC(=O)Nc1nc(OC)cc(OC)n1`, the compound was called inactive in [1], in assay [2], in [3], in assay [4], in assay [5] and in [7]. Besides, the outcome in [8], in assay [20], in assay [17], in assay [9], in assay [12] and in assay [13] was inactive. Moreover, the compound was classed as inactive in assay [18], in [14] and in assay [15].
Consider `CCN(Cc1c(F)cccc1Cl)c1c([N+](=O)[O-])cc(C(F)(F)F)cc1[N+](=O)[O-]`, for which the call in [1], in [2], in assay [4], in assay [5], in assay [7] and in assay [8] was inactive. The outcome in [17], in assay [9], in assay [10], in assay [11], in assay [13] and in assay [14] was inactive. Also, in assay [16], the result was inactive. The AC50 is 4.28 µM (active) in assay [3], 12.9 µM (active) in [12] and 3.41 µM (active) in assay [18].
As to `CC(C)(C)[C@@H](O)[C@@H](Cc1ccc(Cl)cc1)n1cncn1`, the compound was called inactive in assay [1], in assay [2], in assay [5], in [6], in [7] and in assay [8]. Further, the compound was classed as inactive in [20], in [17], in assay [9], in assay [10], in assay [11] and in assay [12]. The outcome in [13], in [18], in assay [14] and in assay [16] was inactive. Further, the results for the AC50 in assay [3] and in assay [4] were 13.4 µM (active) and 7.98 µM (active), respectively.
